Source: PubChem BioAssay (EPA / NIEHS)
“And” between values parts separate entries of the source, which are not always exact repeats. Equal values may be shown once. Records with an inconclusive call do not appear. Where a structure was tested more than once in an assay, its records may differ in their call. The source made the active and inactive calls. How the source made its calls, unless noted: active means hit-call score of the fitted dose curve at least 0.9, where 1 is the maximum; inconclusive means response in the unintended direction; inactive means score below 0.9.

Legend:
[1] = target: Peroxisome proliferator-activated receptor gamma (Homo sapiens) (UniProt P37231); experiment: NVS_NR_hPPARg: NovaScreen (NVS) Nuclear Receptor Binding Assay for human Peroxisome Proliferator-activated Receptor gamma (PPARg) (AID 2283370)
In short: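 Cell-free fluorescence polarization binding to human PPARg protein, read 2 h after dosing. Primary screen in duplicate at 25 uM, actives followed in concentration series; loss of signal relative to DMSO scored.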

[2] = target: Estrogen receptor beta (Homo sapiens) (UniProt Q92731); experiment: OT_ER_ERbERb_1440: Odyssey Thera (OT) 24-hour HEK293T Protein-Complementation Assay for Estrogen Receptor-beta/-beta Homodimer (AID 2283380);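 further: fluorescence gain from ER beta LBD homodimer complementation read by laser scanning cytometry; scored as signal increase over DMSO baseline for both agonists and antagonists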
In short: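 HEK293T cells stably expressing human ER-beta LBD (aa 310-547) PCA homodimer pair, dosed 24 h; formaldehyde-fixed, Draq5-stained. Readout: increase in nuclear (agonist) or nuclear plus cytoplasmic (antagonist) fluorescence intensity versus DMSO, gain-of-signal fitting.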

[3] = target: Estrogen receptor (Homo sapiens) (UniProt P03372); experiment: OT_ERa_GFPERaERE_0480: Odyssey Thera (OT) 8-hour HeLa Transcription Induction Assay for Estrogen Receptor (AID 2283381; active means hit-call score of the fitted dose curve at least 0.9, where 1 is the maximum; inactive means score below 0.9)
In short: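 Fluorescence microscopy with high-content image analysis measures ERE-driven GFP induction in HeLa cells at 8 h post-dose. Increases fitted against DMSO baseline.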

[4] = target: Estrogen receptor (Homo sapiens) (UniProt P03372); experiment: OT_ERa_GFPERaERE_0120: Odyssey Thera (OT) 2-hour HeLa Transcription Induction Assay for Estrogen Receptor (AID 2283382)
In short: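 Fluorescence-microscopy images of the GFP-ERα/ERE reporter, scored by high-content image algorithms, give the readout. HeLa exposure lasted 2 h, and only signal increase over DMSO was fitted.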

[5] = target: Retinoic acid receptor RXR-alpha (Homo sapiens) (UniProt P19793); experiment: OT_NURR1_NURR1RXRa_0480: Odyssey Thera (OT) 8-hour HEK293T Protein Complementation Assay for Nurr1/retinoid X receptor (RXR) (AID 2283385)
In short: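 Interaction of Nurr1 with RXRα read as reconstituted reporter fluorescence in a HEK293T fragment-complementation system, 8 h post-treatment; increase over DMSO baseline analysed.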

[6] = target: Retinoic acid receptor RXR-alpha (Homo sapiens) (UniProt P19793); experiment: OT_NURR1_NURR1RXRa_1440: Odyssey Thera (OT) 24-hour HEK293T Protein Complementation Assay for Nurr1/retinoid X receptor (RXR) (AID 2283386)
In short: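 Gain in fluorescence, fitted relative to DMSO, reflects Nurr1–RXRα association in HEK293T cells after 24 h dosing. Bait and prey are each linked to a reporter-protein fragment that reassembles on interaction.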

[7] = target: Peroxisome proliferator-activated receptor gamma (Homo sapiens) (UniProt P37231); experiment: OT_PPARg_PPARgSRC1_0480: Odyssey Thera (OT) 8-hour Protein-Complementation Assay for Peroxisome Proliferator-activated Receptor Gamma / SRC-1 Co-activator (AID 2283387)
In short: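 Read-out: 488 nm N/C fluorescence ratio from complemented Venus YFP fragments, ≥350 cells per image, gain-of-signal fitted against DMSO baseline. Fusions of PPARg/SRC-1 with IFP1/IFP2 expressed transiently in HEK293T; compounds applied 8 h.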

[8] = target: Peroxisome proliferator-activated receptor gamma (Homo sapiens) (UniProt P37231); experiment: OT_PPARg_PPARgSRC1_1440: Odyssey Thera (OT) 24-hour Protein-Complementation Assay for Peroxisome Proliferator-activated Receptor Gamma/ SRC-1 Co-activator (AID 2283388)
In short: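 HEK293T transiently transfected with PPARg/SRC-1 split-Venus YFP fusions 48 h before dosing, then treated 24 h at 37C. Fixed cells imaged; nuclear/cytoplasmic 488 nm fluorescence ratio, gain of signal versus DMSO.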

[9] = target: mouse Estrogen Receptor alpha (Era), Esr1 (gene 13982) (UniProt P19785); experiment: NVS_NR_mERa: NovaScreen (NVS) Nuclear Receptor Binding Assay for mouse Estrogen Receptor alpha (Era) (AID 2283378);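 further: hit means loss of bound radioligand signal relative to DMSO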
In short: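 Cell-free radioligand competitive displacement binding, read by filter-based scintillation counting 18 h after dosing. Primary screen run in duplicate at 25 uM, actives retested in concentration series; loss of signal versus DMSO.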

[10] = target: Bile acid receptor (Homo sapiens) (UniProt Q96RI1); experiment: OT_FXR_FXRSRC1_0480: Odyssey Thera (OT) 8-hour HEK293T Protein-Complementation Assay for Farnesoid X receptor/SRC-1 Co-activator (AID 2283383)
In short: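 Binding of FXR to coactivator SRC-1 was read as fluorescence from a reconstituted split reporter in HEK293T cells, 8 h after chemical addition. Only increases in signal versus DMSO were fit.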

[11] = CEETOX_H295R_11DCORT: CeeTox H295R High-throughput Steroidogenesis Assay for 11-Deoxycortisol (11DCORT) (AID 2283432; active means hit-call score of the fitted dose curve at least 0.9, where 1 is the maximum; inactive means score below 0.9;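 further: 11-deoxycortisol secreted into the medium measured by LC-MS/MS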); conditions: actives raise or lower the signal
In short: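 H295R cells; 10 uM forskolin prestim 48 h; compound in 0.1% DMSO 48 h; media extracted with MTBE; 11-deoxycortisol by LC-MS/MS, 7-point standard curve; gain/loss vs DMSO baseline; viability by MTT in same wells.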

[12] = CEETOX_H295R_OHPREG: CeeTox H295R High-throughput Steroidogenesis Assay for OH-Pregnenolone (OHPREG) (AID 2283434; active means hit-call score of the fitted dose curve at least 0.9, where 1 is the maximum; inactive means score below 0.9); conditions: actives raise or lower the signal
In short: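 Readout: HPLC-MS/MS of 17alpha-hydroxypregnenolone in medium after 48 h chemical exposure of H295R cells pretreated with forskolin. Values fitted bidirectionally relative to DMSO; chemicals reducing viability to 20–70% were retested after 10-fold dilution.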

[13] = CEETOX_H295R_OHPROG: CeeTox H295R High-throughput Steroidogenesis Assay for OH-Progesterone (OHPROG) (AID 2283435; active means hit-call score of the fitted dose curve at least 0.9, where 1 is the maximum; inactive means score below 0.9;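 on AC50: 17alpha-hydroxyprogesterone secreted into medium measured by HPLC-MS/MS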); conditions: actives raise or lower the signal
In short: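 Medium steroid levels read by LC-MS/MS after 48 h chemical treatment (0.1% DMSO) of human adrenal H295R cells that had been forskolin-primed (10 uM, 48 h). Gain or loss fitted against DMSO; MTT cytotoxicity checked per well.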

[14] = tested on: guinea pig Dopamine Transporter (DAT), gene 100714898; experiment: NVS_TR_gDAT: NovaScreen (NVS) Transporter Assay for guinea pig Dopamine Transporter (DAT) (AID 2283369);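 further: active compounds lower bound radioligand signal relative to DMSO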
In short: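 Guinea pig striatal membranes, cell-free radioligand binding with filter-based scintillation counting, read 2 h after dosing. Loss of signal versus DMSO baseline; single-concentration primary (25 uM) then concentration-response up to 50 uM.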

[15] = tested on: rat Norepinephrine Transporter (NET), gene 83511; experiment: NVS_TR_rNET: NovaScreen (NVS) Transporter Assay for rat Norepinephrine Transporter (NET) (AID 2283373)
In short: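 Competitive radioligand displacement at the rat NET using forebrain membrane preparations, 1 h incubation, filter-based scintillation readout. Primary testing in duplicate at a single 25 uM concentration; confirmed actives retested across concentrations.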

[16] = target: human Dopamine Transporter (DAT), SLC6A3 (gene 6531) (UniProt Q01959); experiment: NVS_TR_hDAT: NovaScreen (NVS) Transporter Assay for human Dopamine Transporter (DAT) (AID 2283374);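 further: activity means loss of bound radioligand signal relative to DMSO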
In short: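 Extracted human SLC6A3 protein incubated 1 h with radioligand and test chemical; bound fraction separated on filters and counted. Single 25 uM duplicate screen preceded concentration-response follow-up; positive and negative controls on every plate.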

[17] = target: rat Serotonin Transporter (SERT), Slc6a4 (gene 25553) (UniProt P31652); experiment: NVS_TR_rSERT: NovaScreen (NVS) Transporter Assay for rat Serotonin Transporter (SERT) (AID 2283375)
In short: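 Rat forebrain membranes; radioligand displacement at SERT read by filter-based scintillation counting, 1 h after dosing. Screened in duplicate at 25 uM, actives then run in concentration series; loss of signal versus DMSO baseline.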

[18] = target: human Norepinephrine Transporter (NET), SLC6A2 (gene 6530) (UniProt P23975); experiment: NVS_TR_hNET: NovaScreen (NVS) Transporter Assay for human Norepinephrine Transporter (NET) (AID 2283377);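 further: cell-free membrane protein extracted from CHO cells expressing human NET; displacement of radioligand from human NET seen as loss of scintillation signal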
In short: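 In this cell-free binding screen, chemicals at 25 uM (duplicate) compete with a radioligand for CHO-derived human NET over 1 hour, with filter-based radiodetection.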

Measured: AC50

Sequence of Peroxisome proliferator-activated receptor gamma (Homo sapiens) (P37231 whole entry, looked up, the tested form may be a part): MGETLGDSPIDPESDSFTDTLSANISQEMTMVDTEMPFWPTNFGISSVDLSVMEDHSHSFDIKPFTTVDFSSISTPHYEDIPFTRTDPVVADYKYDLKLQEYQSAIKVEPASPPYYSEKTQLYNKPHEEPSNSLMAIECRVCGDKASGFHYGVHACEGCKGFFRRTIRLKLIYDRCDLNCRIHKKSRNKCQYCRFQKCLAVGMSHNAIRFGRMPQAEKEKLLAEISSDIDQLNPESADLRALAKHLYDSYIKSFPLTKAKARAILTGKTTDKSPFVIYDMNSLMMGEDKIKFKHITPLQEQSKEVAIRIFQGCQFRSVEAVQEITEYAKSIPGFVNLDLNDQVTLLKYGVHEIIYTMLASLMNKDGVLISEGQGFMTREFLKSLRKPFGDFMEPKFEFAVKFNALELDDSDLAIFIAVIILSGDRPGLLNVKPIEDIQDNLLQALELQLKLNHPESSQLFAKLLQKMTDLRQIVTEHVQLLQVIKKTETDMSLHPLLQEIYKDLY
Sequence of Bile acid receptor (Homo sapiens) (Q96RI1 whole entry, looked up): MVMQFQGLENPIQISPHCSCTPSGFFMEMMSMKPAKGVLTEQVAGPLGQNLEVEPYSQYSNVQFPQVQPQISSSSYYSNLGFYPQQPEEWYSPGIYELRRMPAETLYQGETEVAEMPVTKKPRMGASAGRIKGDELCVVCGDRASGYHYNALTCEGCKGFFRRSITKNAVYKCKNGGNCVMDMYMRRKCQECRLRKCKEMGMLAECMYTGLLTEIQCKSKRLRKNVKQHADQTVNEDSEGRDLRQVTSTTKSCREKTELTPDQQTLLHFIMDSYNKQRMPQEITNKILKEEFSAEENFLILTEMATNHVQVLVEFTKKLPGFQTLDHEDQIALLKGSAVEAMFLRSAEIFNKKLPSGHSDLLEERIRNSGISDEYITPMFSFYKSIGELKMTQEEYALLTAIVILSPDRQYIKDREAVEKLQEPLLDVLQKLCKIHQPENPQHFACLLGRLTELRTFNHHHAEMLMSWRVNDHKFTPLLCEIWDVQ
Sequence of Estrogen receptor beta (Homo sapiens) (Q92731 whole entry, looked up, the tested form may be a part): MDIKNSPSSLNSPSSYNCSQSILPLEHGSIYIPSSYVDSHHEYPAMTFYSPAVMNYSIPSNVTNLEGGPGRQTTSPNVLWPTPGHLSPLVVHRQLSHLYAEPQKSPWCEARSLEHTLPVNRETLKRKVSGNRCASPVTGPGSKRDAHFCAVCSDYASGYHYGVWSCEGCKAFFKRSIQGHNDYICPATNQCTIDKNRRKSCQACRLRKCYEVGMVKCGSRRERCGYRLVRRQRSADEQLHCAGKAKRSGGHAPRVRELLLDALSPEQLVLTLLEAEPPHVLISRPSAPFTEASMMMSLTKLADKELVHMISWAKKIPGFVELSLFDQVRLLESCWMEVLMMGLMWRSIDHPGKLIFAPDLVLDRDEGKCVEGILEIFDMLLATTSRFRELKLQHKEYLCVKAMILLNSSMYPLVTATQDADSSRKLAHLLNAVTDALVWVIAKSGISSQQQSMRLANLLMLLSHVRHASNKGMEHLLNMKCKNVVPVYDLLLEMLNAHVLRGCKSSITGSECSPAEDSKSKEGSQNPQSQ
Sequence of human Norepinephrine Transporter (NET), SLC6A2 (gene 6530) (P23975 whole entry, looked up): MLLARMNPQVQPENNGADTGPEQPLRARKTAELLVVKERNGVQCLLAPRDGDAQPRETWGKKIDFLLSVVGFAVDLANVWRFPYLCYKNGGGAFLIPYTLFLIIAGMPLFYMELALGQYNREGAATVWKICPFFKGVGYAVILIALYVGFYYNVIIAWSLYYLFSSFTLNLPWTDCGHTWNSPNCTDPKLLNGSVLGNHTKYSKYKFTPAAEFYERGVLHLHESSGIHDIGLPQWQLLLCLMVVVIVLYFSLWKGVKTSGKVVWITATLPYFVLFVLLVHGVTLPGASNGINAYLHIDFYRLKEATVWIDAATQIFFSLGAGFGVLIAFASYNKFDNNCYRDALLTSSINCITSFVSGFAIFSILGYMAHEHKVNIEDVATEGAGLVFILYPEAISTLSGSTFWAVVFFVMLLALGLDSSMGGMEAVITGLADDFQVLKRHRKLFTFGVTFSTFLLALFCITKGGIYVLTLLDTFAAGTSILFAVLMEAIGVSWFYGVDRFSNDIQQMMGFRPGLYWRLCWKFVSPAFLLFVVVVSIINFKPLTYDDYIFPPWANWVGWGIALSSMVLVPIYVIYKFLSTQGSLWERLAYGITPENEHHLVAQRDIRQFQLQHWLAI
Sequence of Retinoic acid receptor RXR-alpha (Homo sapiens) (P19793 whole entry, looked up, the tested form may be a part): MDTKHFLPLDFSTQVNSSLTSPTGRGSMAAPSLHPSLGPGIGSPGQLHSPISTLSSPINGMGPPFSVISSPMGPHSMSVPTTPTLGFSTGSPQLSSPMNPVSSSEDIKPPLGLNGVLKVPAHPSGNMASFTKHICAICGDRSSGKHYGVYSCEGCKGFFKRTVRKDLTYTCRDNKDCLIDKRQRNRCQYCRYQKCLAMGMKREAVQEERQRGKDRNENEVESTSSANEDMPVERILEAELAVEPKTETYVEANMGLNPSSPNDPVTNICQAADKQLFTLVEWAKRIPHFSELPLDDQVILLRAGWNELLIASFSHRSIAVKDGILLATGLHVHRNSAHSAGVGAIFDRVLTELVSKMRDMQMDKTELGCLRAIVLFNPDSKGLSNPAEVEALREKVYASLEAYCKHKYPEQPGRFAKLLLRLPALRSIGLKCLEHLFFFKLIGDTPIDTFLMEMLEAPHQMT
Sequence of Estrogen receptor (Homo sapiens) (P03372 whole entry, looked up): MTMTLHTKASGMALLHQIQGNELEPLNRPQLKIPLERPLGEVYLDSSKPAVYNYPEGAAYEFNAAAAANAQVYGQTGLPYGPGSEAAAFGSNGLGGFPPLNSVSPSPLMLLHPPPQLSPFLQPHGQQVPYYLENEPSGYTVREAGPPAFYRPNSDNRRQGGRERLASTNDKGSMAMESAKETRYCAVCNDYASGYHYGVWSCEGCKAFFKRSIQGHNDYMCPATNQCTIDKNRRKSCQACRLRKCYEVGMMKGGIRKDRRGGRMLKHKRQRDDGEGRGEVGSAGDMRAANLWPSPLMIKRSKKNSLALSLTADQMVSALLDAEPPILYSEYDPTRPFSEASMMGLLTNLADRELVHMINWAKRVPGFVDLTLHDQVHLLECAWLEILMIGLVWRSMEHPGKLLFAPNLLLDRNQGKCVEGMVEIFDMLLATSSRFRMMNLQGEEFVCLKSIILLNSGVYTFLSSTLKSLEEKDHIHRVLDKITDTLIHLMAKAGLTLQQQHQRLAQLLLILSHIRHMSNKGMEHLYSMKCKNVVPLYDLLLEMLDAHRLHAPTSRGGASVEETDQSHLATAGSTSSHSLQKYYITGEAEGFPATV
Sequence of human Dopamine Transporter (DAT), SLC6A3 (gene 6531) (Q01959 whole entry, looked up): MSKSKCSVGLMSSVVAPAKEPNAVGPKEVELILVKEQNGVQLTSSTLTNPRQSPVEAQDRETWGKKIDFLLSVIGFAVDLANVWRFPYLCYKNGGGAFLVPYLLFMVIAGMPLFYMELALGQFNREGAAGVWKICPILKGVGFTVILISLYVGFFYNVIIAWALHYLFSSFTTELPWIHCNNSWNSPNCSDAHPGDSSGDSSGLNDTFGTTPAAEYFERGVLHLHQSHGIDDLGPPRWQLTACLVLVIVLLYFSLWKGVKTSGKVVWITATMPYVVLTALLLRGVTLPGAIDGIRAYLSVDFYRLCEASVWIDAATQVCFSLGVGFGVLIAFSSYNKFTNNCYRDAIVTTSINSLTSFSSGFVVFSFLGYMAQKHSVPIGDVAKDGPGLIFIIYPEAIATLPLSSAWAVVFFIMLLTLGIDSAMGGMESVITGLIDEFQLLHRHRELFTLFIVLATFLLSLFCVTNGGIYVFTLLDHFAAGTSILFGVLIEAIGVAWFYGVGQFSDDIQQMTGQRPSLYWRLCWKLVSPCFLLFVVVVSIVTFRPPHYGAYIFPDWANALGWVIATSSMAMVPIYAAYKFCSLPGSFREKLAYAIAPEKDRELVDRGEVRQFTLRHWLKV
Sequence of rat Serotonin Transporter (SERT), Slc6a4 (gene 25553) (P31652 whole entry, looked up): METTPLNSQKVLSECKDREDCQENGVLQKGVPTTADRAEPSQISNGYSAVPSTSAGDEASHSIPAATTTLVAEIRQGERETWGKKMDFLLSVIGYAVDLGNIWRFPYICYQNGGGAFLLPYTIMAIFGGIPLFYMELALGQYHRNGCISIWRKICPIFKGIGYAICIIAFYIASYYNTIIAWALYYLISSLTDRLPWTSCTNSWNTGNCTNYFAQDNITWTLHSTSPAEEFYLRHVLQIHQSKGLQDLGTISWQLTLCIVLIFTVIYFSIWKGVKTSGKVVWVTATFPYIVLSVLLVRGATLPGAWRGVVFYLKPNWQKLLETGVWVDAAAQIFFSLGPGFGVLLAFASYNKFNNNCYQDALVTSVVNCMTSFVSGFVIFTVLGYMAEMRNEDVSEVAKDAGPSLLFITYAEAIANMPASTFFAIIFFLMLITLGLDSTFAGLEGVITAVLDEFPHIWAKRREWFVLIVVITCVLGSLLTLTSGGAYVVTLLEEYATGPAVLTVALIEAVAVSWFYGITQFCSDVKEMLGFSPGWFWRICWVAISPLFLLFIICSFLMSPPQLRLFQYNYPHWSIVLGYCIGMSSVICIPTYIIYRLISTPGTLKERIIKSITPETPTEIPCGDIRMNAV

CC(=O)Nc1cc(S(=O)(=O)O)cc2cc(S(=O)(=O)O)c(N=Nc3ccccc3)c(O)c12
inactive: [1] | [2] | [3] | [4] | [6] | [7] | [8]
active: [5] 22.9 µM

CN1CCc2cccc3c2[C@H]1Cc1ccc(O)c(O)c1-3
active: [9] 0.309 µM
inactive: [1] | [2] | [3] | [4] | [7] | [8]

CC1=CCC(=C(C)C)CC1
active: [6] 77.4 µM
inactive: [1] | [3] | [4] | [5]

CC1=CCC(C(C)(C)O)CC1 (stereo not given)
inactive: [1] | [3] | [4] | [10] | [5] | [7] | [8]

CCCCCCCCCCCCN1CCOCC1
inactive: [1] | [2] | [3] | [4] | [7] | [8]
active: [5] 73.6 µM | [11] 0.559 µM | [12] 0.645 µM | [13] 1.86 µM

CCCCCCCCCCCCS
active: [5] 77.6 µM
inactive: [1] | [2] | [3] | [4] | [7] | [8]

C#C[C@]1(O)CC[C@H]2[C@@H]3CCc4cc(O)ccc4[C@H]3CC[C@@]21C
active: [14] 1.32 µM | [1] 15.6 µM | [15] 5.14 µM | [16] 0.463 µM | [17] 2.39 µM | [18] 514 nM and 517 nM and 623 nM | [5] 35.3 µM | [6] 18.2 µM | [11] 0.364 µM | [12] 0.369 µM
inactive: [1] | [5] | [6] | [7] | [8] | [13]

NC(=O)c1cccnc1
inactive: [1] | [2] | [3] | [4] | [10] | [5] | [7] | [8]
active: [6] 82.4 µM

COc1cc(OC)c2ccc(=O)oc2c1
inactive: [1] | [2] | [3] | [4] | [5] | [6] | [7] | [8]

CCC(=O)OCC=Cc1ccccc1
active: [16] 29.2 µM

CNC(=C[N+](=O)[O-])NCCSCc1ccc(CN(C)C)o1
inactive: [1] | [2] | [3] | [4] | [5] | [6] | [7] | [8]

CCCCCCCCOS(=O)(=O)O
inactive: [1] | [2] | [3] | [4] | [10] | [7] | [8]

O=C(O)CS
inactive: [1] | [2] | [3] | [4] | [5] | [7] | [8]
